Counter-ions that a name gives are not always drawn. ± gives the standard deviation of the averaged measurements.
Key:
[1] = system: E18 rat cortical neuron-glia co-culture; experiment: fiber score / MBP score (myelination specific beyond OL differentiation) (ratio); higher = more myelination-specific MBP alignment; conditions: treatment time: 8 days (DIV5-DIV13)
In short: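 Papain-dissociated primary E18 rat cortical co-cultures, plated at 20,000 cells/well on poly-d-lysine/laminin 96-well plates, were exposed to library compounds at 1 or 5 µM in myelination medium between DIV5 and DIV13. Following fixation in 4 % paraformaldehyde, cultures were stained for MBP, Olig2 and DAPI, and four 10X fields per well were analysed in duplicate wells. Values are the ratio of fiber score (continuous MBP fiber length per Olig2+ nucleus) to MBP score (thresholded MBP area × intensity per Olig2+ nucleus).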

[2] = system: E18 rat cortical neuron-glia co-culture; experiment: myelination (MBP fiber length per Olig2+ nucleus), % of 1 µM DAPT response (DMSO = 0) (% of DAPT); higher = more myelination, active = 50 or more; conditions: treatment time: 8 days (DIV5-DIV13)
In short: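 Myelination, expressed as continuous straight MBP fiber length per Olig2+ nucleus, was normalised to 0.1 % DMSO as 0 and a 1 µM positive control as 100. The cultures were primary E18 rat cortical co-cultures dissociated with papain and plated at 20,000 cells/well on poly-d-lysine/laminin-coated 96-well plates. They received library compounds at 1 or 5 µM in myelination medium between DIV5 and DIV13. Analysis covered four 10X fields per well in duplicate wells after 4 % paraformaldehyde fixation and immunostaining for MBP and Olig2 with DAPI.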

| Compound | fiber score / MBP score ([1]; 1 µM) | fiber score / MBP score ([1]; 5 µM) | myelination ([2]; 1 µM) | myelination ([2]; 5 µM) |
| --- | --- | --- | --- | --- |
| O=C1CN(/N=C/c2ccc(-c3ccc([N+](=O)[O-])cc3)o2)C(=O)N1 [Dantrolene sodium salt dihydrate] | 0.33 | 0.372 | -11.8 (inactive) | -14.2 (inactive) |
| CC1=C(C/C=C(\C)CCC[C@H](C)CCC[C@H](C)CCCC(C)C)C(=O)c2ccccc2C1=O [Phylloquinone] | 0.894 | 0.723 | -4.4 (inactive) | -10.2 (inactive) |
| C[C@]12C=CC(=O)C=C1CC[C@@H]1[C@@H]2[C@@H](O)C[C@@]2(C)[C@H]1CC[C@]2(O)C(=O)CO [Prednisolone] | 0.693 | 0.923 | -6.4 (inactive) | 0.38 (inactive) |
| CC(C)NCC(O)c1ccc(O)c(O)c1 (centres undefined) [Isoproterenol] | 0.965 | 0.931 | 13.7 (inactive) | 10.5 (inactive) |
| CCS(=O)(=O)CCn1c([N+](=O)[O-])cnc1C [Tinidazole] | 0.727 | 0.706 | -10.7 (inactive) | -14.2 (inactive) |
| COc1cc(-c2ccc(=O)[nH]n2)ccc1OC(F)F [Zardaverine] | 0.581 | 0.397 | -34.6 (inactive) | -42.4 (inactive) |
| CCn1cc(C(=O)O)c(=O)c2cc(F)c(N3CCN(C)CC3)cc21 [Pefloxacin] | 1 | 0.8 | -8.57 (inactive) | -12.3 (inactive) |
| CNNCc1ccc(C(=O)NC(C)C)cc1 [Procarbazine] | 0.937 | 1.09 | -6.44 (inactive) | -0.797 (inactive) |
| CC(C)(C)NC(=O)[C@@H]1CN(Cc2cccnc2)CCN1C[C@@H](O)C[C@@H](Cc1ccccc1)C(=O)N[C@H]1c2ccccc2C[C@H]1O [Indinavir] | 0.908 | 0.894 | -20.5 (inactive) | -24.1 (inactive) |
| O=C(CCCN1CC=C(n2c(=O)[nH]c3ccccc32)CC1)c1ccc(F)cc1 [Droperidol] | 0.863 | 0.601 | -4.1 (inactive) | -16.6 (inactive) |
| CCC(C)(C)C(=O)O[C@H]1C[C@@H](C)C=C2C=C[C@H](C)[C@H](CC[C@@H]3C[C@@H](O)CC(=O)O3)[C@H]21 [Simvastatin] | 1.17 | 3.15 | -17.5 (inactive) | 30 (inactive) |
| Fc1cncnc1 [5-fluoropyrimidine] | 0.595 | 0.899 | -17.3 (inactive) | 4.98 (inactive) |
| Cc1cn([C@H]2C=C[C@@H](CO)O2)c(=O)[nH]c1=O [Stavudine] | 0.646 ± 0.15 | 0.637 ± 0.27 | -12.8 (inactive) | -8.63 (inactive) |
| COCCCOc1ccnc(C[S+]([O-])c2nc3ccccc3[nH]2)c1C (centres undefined) [Rabeprazole] | 0.82 | 0.912 | -11.1 (inactive) | 10.6 (inactive) |
| NC(=O)c1cccnc1 [Niacinamide] | 0.96 | 0.901 | -7.93 (inactive) | -4.86 (inactive) |
| CCc1c(C)[nH]c2c1C(=O)C(CN1CCOCC1)CC2 (centres undefined) [Molindone] | 0.619 | 0.498 | -21 (inactive) | -25.8 (inactive) |
| CCN(CC)CCNC(=O)c1cc(Cl)c(N)cc1OC [Metoclopramide] | 0.848 | 0.91 | -6.65 (inactive) | -2.72 (inactive) |
| CN1CCN(c2c(F)cc3c(=O)c(C(=O)O)cn4c3c2SCC4)CC1 [Rufloxacin] | 1.05 | 0.68 | 62.1 | -35.3 (inactive) |
| CN1[C@@H]2CC[C@H]1C[C@@H](OC(=O)c1c[nH]c3ccccc13)C2 [Tropisetron] | 0.706 | 0.562 | -47.4 (inactive) | -53.9 (inactive) |
| COc1cc(C[C@@H](CO)[C@H](CO)Cc2ccc(O)c(OC)c2)ccc1O [Secoisolariciresinol] | 0.879 | 0.777 | -4.03 (inactive) | -8.85 (inactive) |
| OCc1cc(C(O)CNCCCCCCOCCCCc2ccccc2)ccc1O (centres undefined) [Salmeterol] | 0.225 | 0.0809 | -29.9 (inactive) | -37.6 (inactive) |
| Nc1nc(=O)[nH]cc1F [Flucytosine] | 0.88 | 0.855 | -9.17 (inactive) | -9.52 (inactive) |
| CC(C)Oc1ccc2c(=O)c(-c3ccccc3)coc2c1 [Ipriflavone] | 0.908 | 0.957 | -8.04 (inactive) | -7.62 (inactive) |

| Compound | fiber score / MBP score ([1]; 1 µM) | fiber score / MBP score ([1]; 5 µM) | myelination ([2]; 1 µM) | myelination ([2]; 5 µM) |
| --- | --- | --- | --- | --- |
| CNCCCCOc1ccccc1Cc1ccccc1 [Bifemelane] | 0.512 | 0.543 | -39.7 (inactive) | -28.5 (inactive) |
| CCOc1cc(CC(=O)N[C@@H](CC(C)C)c2ccccc2N2CCCCC2)ccc1C(=O)O [Repaglinide] | 0.81 | 1.19 | -8.93 (inactive) | 2.54 (inactive) |
| C[C@H]1[C@H](OC(=O)CCC(=O)O)O[C@@H]2O[C@@]3(C)CC[C@H]4[C@H](C)CC[C@@H]1[C@@]24OO3 [Artesunate] | 0.652 | 1.2 | -34.4 (inactive) | 189 |
| C[C@@](Cc1ccc(O)c(O)c1)(NN)C(=O)O [Carbidopa] | 0.917 | 0.776 | -3.67 (inactive) | -7.64 (inactive) |
| Fc1ccc([C@@H]2CCNC[C@H]2COc2ccc3c(c2)OCO3)cc1 [Paroxetine] | 0.8051 ± 0.003 | 1.08 ± 0.16 | -13.8 (inactive) | 3.71 (inactive) |
| COC1=CC(=O)C[C@@H](C)[C@]12Oc1c(Cl)c(OC)cc(OC)c1C2=O [Griseofulvin] | 0.759 | 0.92 | -17.8 (inactive) | 21.8 (inactive) |
| COC(=O)C1=C(C)NC(C)=C(C(=O)OC(C)C)C1c1cccc2nonc12 (centres undefined) [Isradipine] | 0.618 | 0.922 | -16.2 (inactive) | 34.9 (inactive) |
| CSc1nc2cc(Cl)c(Oc3cccc(Cl)c3Cl)cc2[nH]1 [Triclabendazole] | 0.682 | 0.685 | -23.9 (inactive) | -18.7 (inactive) |
| O=C1CC2(CCCC2)CC(=O)N1CCNCC1COc2ccccc2O1 (centres undefined) [Binospirone] | 0.768 | 0.49 | -14.3 (inactive) | -17.9 (inactive) |
| COc1ccccc1N1CCN(CC(O)COc2cccc3ccccc23)CC1 (centres undefined) [Naftopidil] | 0.655 | 0.695 | -33.5 (inactive) | 15 (inactive) |
| CC(C)[N+](C)(CCOC(=O)C1c2ccccc2Oc2ccccc21)C(C)C [Propantheline] | 0.889 | 0.949 | -4.45 (inactive) | 3.32 (inactive) |
| CC[C@@H]1C(=O)OC[C@@H]1Cc1cncn1C [Pilocarpine] | 0.814 | 0.782 | -24.8 (inactive) | -11.2 (inactive) |
| NS(=O)(=O)c1cc2c(cc1C(F)(F)F)NC(Cc1ccccc1)NS2(=O)=O (centres undefined) [Bendroflumethiazide] | 0.474 | 0.559 | -24.6 (inactive) | -27.7 (inactive) |
| Cc1ncc([N+](=O)[O-])n1CCO [Metronidazole] | 0.862 | 0.794 | -7.63 (inactive) | -10.1 (inactive) |
| O=C(O)CCc1nc(-c2ccccc2)c(-c2ccccc2)o1 [Oxaprozin] | 0.677 | 0.752 | -17 (inactive) | -14 (inactive) |
| O=C(O)c1cc(/N=N/c2ccc(S(=O)(=O)Nc3ccccn3)cc2)ccc1O [Sulfasalazine] | 0.823 | 1.17 | -11.7 (inactive) | 1.71 (inactive) |
| COc1cc(OC)c(C(=O)CCCN2CCCC2)c(OC)c1 [Buflomedil] | 0.901 | 0.768 | -13.2 (inactive) | -13.3 (inactive) |
| CC1(C)S[C@@H]2[C@H](NC(=O)[C@H](N)c3ccc(O)cc3)C(=O)N2[C@H]1C(=O)O [Amoxicillin] | 0.764 | 0.761 | -18.6 (inactive) | -33.3 (inactive) |
| Cc1nccn1CC1CCc2c(c3ccccc3n2C)C1=O (centres undefined) [Ondansetron] | 0.73 ± 0.022 | 0.404 ± 0.053 | -25.6 (inactive) | -35.8 (inactive) |
| NC(=O)c1cnccn1 [Pyrazinamide] | 0.64 | 0.862 | -16.4 (inactive) | -9.54 (inactive) |
| CN1CCN2c3ncccc3Cc3ccccc3C2C1 (centres undefined) [Mirtazapine] | 0.861 | 1.07 | -13.9 (inactive) | -4.21 (inactive) |
| CC(C)(C)NC(=O)[C@H]1CC[C@H]2[C@@H]3CC[C@H]4NC(=O)C=C[C@]4(C)[C@H]3CC[C@]12C [Finasteride] | 0.7 | 0.898 | -19.1 (inactive) | -10.7 (inactive) |
| O=C(C1CCCCC1)N1CC(=O)N2CCc3ccccc3C2C1 (centres undefined) [Praziquantel] | 1.03 | 0.947 | 7.75 (inactive) | -1.87 (inactive) |

Source: the supplement of paper PMC4840960
